Source: PubChem BioAssay
TDP1 cell CPT: growth inhibition of DT40 Tdp1-/-;hTDP1 cells with camptothecin (screen for TDP1 inhibitors); chicken DT40 Tdp1-/-;hTDP1 cells + 20 nM CPT, ATP luminescence, 48 h; Potency, µM (top dose mostly 46.2 µM), hits mostly inhibitors; actives 12% (n = 420,000); AID 686979; also: nearly all actives have a fitted effect of over 55% in size
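Chicken DT40 Tdp1-/- cells stably complemented with human TDP1 were seeded at 400 cells/well in medium containing 20 nM camptothecin, exposed to pin-transferred compounds, and grown at 37 °C for at least 48 hr. Viability was read as ATP luminescence.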
HT1080NT lethal: kills 2HG-producing HT-1080-NT fibrosarcoma cells. actives 1.6% (n = 360,000). HT-1080-NT fibrosarcoma viability, CellTiter-Glo ATP luminescence, 48 h. Potency, µM (doses to about 46.1 µM), most hits filed as cytotoxic;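 also: NT is the 2HG producing partner of a matched IDH1 knockdown line; nearly all actives have a fitted effect of over 55% in size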
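Fibrosarcoma NT cells, 750 per well in 5% FBS RPMI, were exposed to compound for 48 hours. Viability: CellTiter-Glo luminescence.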
HT1080 IDH1KD tx: HT-1080 IDH1 knockdown cell toxicity (counter line) | HT-1080 IDH1 knockdown viability, ATP luminescence, 48 h | Potency, µM (top dose mostly 46.1 µM), hits mostly cytotoxic | actives 2% (n = 360,000)
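CellTiter-Glo luminescence after 48 h compound exposure at 37 degrees C of IDH1-knockdown HT-1080 cells in 5% FBS RPMI. %Activity scaled between DMSO wells and cell-free media wells, with curves fitted and assigned curve classes.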
TDP1 cell noCPT: qHTS for Inhibitors of human tyrosyl-DNA phosphodiesterase 1 (TDP1): qHTS in cells in absence of CPT; actives 15% (n = 420,000); Potency, µM (highest dose often 46.2 µM), usual class: inhibitors; AID 686978, 2013; DT40 Tdp1-/- hTDP1 cells, no CPT, ATP luminescence, 48 h; also: nearly all actives have a fitted effect of over 55% in size
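Camptothecin absent (DMSO only). Human TDP1-complemented DT40 knockout cells, 400 cells/well, 37 °C for minimum 48 hr; ATP measured via CellTiter-Glo, 30 min dark incubation, luminescence.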
IL1B secr inh: inflammasome signaling inhibition, IL-1 beta readout. actives 4.7% (n = 360,000). activity change, % at 57.5 µM. THP-1 LPS/ATP IL-1B secretion, AlphaLISA, 16 h; hits give low values; in the data active = activity change below about -50%; inconclusive = mostly about -30% to -49%
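THP-1 cells pretreated 1 hr with compounds (up to 57.5 uM final), then stimulated with LPS (250 ng/mL final) plus ATP (1.25 mM final); secreted IL-1B measured by AlphaLISA after 16 hr, decreased signal indicating inhibition.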
Hits are given with their value; – = inactive; ? = inconclusive; · = no result given. Shown are actives, neighbours in structure and some others; about 19% of the full set was active somewhere. Unless noted, calls follow the shape of the dose curve; as a rule, active = well fitted curve in the direction sought with a large enough effect; inconclusive = small, poorly fitted or top-dose-only effect, or another doubt; inactive = no such curve, though single readings can be large; an effect the other way counts as inactive or inconclusive.

SMILES	TDP1 cell CPT	HT1080NT lethal	HT1080 IDH1KD tx	TDP1 cell noCPT	IL1B secr inh
CCOC(=O)[C@H]1[C@H]2COc3ccc(Cl)cc3[C@@H]2N2C(=O)c3cc(F)c(F)cc3NC(=O)[C@@]12C	?	–	?	23.1µM	-72.0
CC(C)c1ccc(N(CC(=O)N/N=C/c2ccc(OC3CSC3)cc2)S(=O)(=O)c2ccccc2)cc1	23µM	–	–	?	–
CCN(CC)S(=O)(=O)c1ccc(N2CCOCC2)c(NC(=O)CNCCc2ccccc2)c1	18µM	–	–	18µM	–
CCc1nc(NC(=O)Cc2csc(C)n2)sc1C(=O)OC	–	–	–	–	–
COCCCNc1oc(-c2ccc(COc3ccc(Cl)cc3)o2)nc1C#N	16.4µM	·	·	?	·
CN(C)CCCN(C(=O)CCOc1ccccc1)c1nc2c(F)cccc2s1	5.8µM	15µM	7.3µM	4.6µM	-60
COc1cccc2sc(N(Cc3cccnc3)C(=O)c3ccco3)nc12	16µM	·	·	?	·
O=C(NCC1CCN(Cc2ccc(F)cc2)CC1)c1cc2ccc3cccnc3c2[nH]1	16µM	·	·	21µM	·
CN(C)CCCOc1ccc(Cl)cc1Br	–	–	–	–	–
CCOC(=O)c1c(NC(=O)c2ccc(OCC)c(Br)c2)sc2c1CCCC2	–	·	·	–	·
COCCNc1oc(-c2ccc(COc3ccc(OC)cc3)o2)nc1C#N	–	·	·	?	·
O=C1OCc2ccc([N+](=O)[O-])cc21	–	–	–	–	–
O=C(Nc1cccc([N+](=O)[O-])c1)c1cc(S(=O)(=O)N2CCOCC2)cs1	?	–	–	?	–
Cc1[nH]c2ccccc2c1CN1CCc2ccccc2C1	10.3µM	–	–	11.6µM	?
CCC(c1nnnn1-c1ccc2c(c1)OCCO2)N1CCN(C(=O)C2CCCO2)CC1 (centres undefined)	–	–	–	–	–
COc1ccc(NC(=S)NC(NC(=O)CCl)C(Cl)(Cl)Cl)c([N+](=O)[O-])c1 (centres undefined)	?	–	–	?	-50
O=C(Cn1nc2ccccc2n1)N/N=C/c1cc([N+](=O)[O-])ccc1O	?	–	?	?	–
CC1(Cc2ccccc2C#N)C(=O)Nc2ccc(-c3ccccc3)cc21 (centres undefined)	?	–	?	?	–
Cc1cccc(NC(=O)CCNS(=O)(=O)c2ccc3c(c2)CCN3C(=O)C2CC2)c1	18µM	·	·	21µM	·
Cc1ccc(S(=O)(=O)n2nccc2-c2c(-c3ccccc3)noc2C)cc1	?	?	?	18µM	·
CC(=O)N(C1=C(N)C(=O)c2ccccc2C1=O)c1ccccc1	23µM	–	?	13µM	–
CCCCNC(=O)c1oc2ccc(S(=O)(=O)N3CCCC3)cc2c1C	?	–	–	?	–
CC(C)CCNC(=O)c1cc(-c2ccc(Br)s2)nc2ccccc12	15µM	·	·	?	·
O=C(c1ccc(N2CCCCC2)c([N+](=O)[O-])c1)N1CCN(S(=O)(=O)c2ccccc2)CC1	?	–	–	?	?
CCOC(=O)c1sc(NC(=O)CSc2nc(-c3ccco3)cc(C(F)(F)F)n2)c(C(=O)OCC)c1C	–	–	–	–	–
SMILES	TDP1 cell CPT	HT1080NT lethal	HT1080 IDH1KD tx	TDP1 cell noCPT	IL1B secr inh
O=C(Nc1nnc(-c2ccccc2Cl)o1)c1ccc(S(=O)(=O)N2CCCCCC2)cc1	4.6µM	4.1µM	8.2µM	5.8µM	–
CN1C(=O)c2ccccc2Sc2ccc(NC(=O)NC3CC3)cc21	?	–	–	?	–
CSc1ccc(CNCC2CCCO2)cc1 (centres undefined)	–	–	–	–	–
CCOc1cc(-c2sc(Nc3cc(C)ccc3OC)n[n+]2-c2ccccc2)ccc1OC	15µM	–	–	16µM	–
C=CCC[C@@H](Cc1ccc(F)cc1)C(=O)OC[C@H](C)NC(=O)[C@@H](CC=C)CC(=O)N(CCO)Cc1ccccc1	?	–	–	21µM	?
COc1cc(NC(=O)CCc2c(C)nc3c(c(C)nn3-c3ccccc3)c2C)cc(OC)c1OC	14.6µM	·	·	11.6µM	·
